Source: PubChem (National Center for Advancing Translational Sciences (NCATS))
Only a selection was taken, and hits are over-represented in it overall.
NS1 inh: blocks influenza NS1 protein function. Potency, µM (series often up to 46.1 µM), for inactives: at the top dose activity, positive = more growth. 270,000 tested, 0.4% active; calls by dose curve; note: potency is the fitted concentration of half-maximal effect; actives are rising curves; nearly all actives have a fitted effect of over 50% in size
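A cell-based growth assay was used: compounds that relieve NS1-induced slow growth of budding yeast raise OD600. Assay medium was yeast nitrogen base with ammonium sulphate and -URA supplement, pH 6.0, with 2% galactose.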
Cycloheximide cs: counter-screen for Shiga toxin inhibitors: cycloheximide protein synthesis inhibition | max response, % | cell reporter, cycloheximide protein synthesis inhibition counterscreen | 300,000 tested, 12% active; in the data active = max response mostly above about 13%, no sharp cut-off; inactive = mostly below about 14%; note: read at 38.3 µM for the half of the compounds with a filed dose; 0% is about no effect
AmpC no deterg: AmpC beta-lactamase inhibition without detergent; P00811; AmpC nitrocefin hydrolysis, absorbance 480 nm, 0.0001% Triton; Potency, µM (highest dose often 57.1 µM), for inactives: at the top dose activity change, negative = inhibition, hits mostly inhibitors; 330,000 tested, 0.52% active;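 note: potency is the fitted concentration of half-maximal effect; plate controls were no compound for no effect and no enzyme for full effect; nearly all actives have a fitted effect of over 20% in size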
Target sequence (P00811 whole entry, looked up): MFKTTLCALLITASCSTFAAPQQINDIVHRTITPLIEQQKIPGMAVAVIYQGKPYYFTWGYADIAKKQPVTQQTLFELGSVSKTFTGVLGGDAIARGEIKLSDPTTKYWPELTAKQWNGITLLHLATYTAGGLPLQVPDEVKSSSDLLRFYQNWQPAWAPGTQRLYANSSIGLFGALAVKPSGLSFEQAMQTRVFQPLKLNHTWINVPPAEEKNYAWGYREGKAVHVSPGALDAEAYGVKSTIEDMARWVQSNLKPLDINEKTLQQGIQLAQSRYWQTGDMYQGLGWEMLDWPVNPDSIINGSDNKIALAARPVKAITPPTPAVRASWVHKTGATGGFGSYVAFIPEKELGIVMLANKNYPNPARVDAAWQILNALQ
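AmpC (5.3 nM in the dispensed reagent) in 20 mM phosphate pH 7.0 with 0.01% (detergent screen) or 0.0001% Triton X-100 was preincubated with compounds for 15 min at room temperature. Nitrocefin was then added from an 800 uM solution, and hydrolysis was followed at 480 nm.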
AmpC inh detg: inhibitors of E. coli AmpC beta-lactamase with detergent. AmpC hydrolysis of nitrocefin, absorbance 480 nm, 0.01% Triton. P00811. AID 485294. 370,000 tested, 0.041% active. Potency, µM (titrated, usually from 114 µM), for the others: at the highest dose activity change, negative = inhibition, hits mostly inhibitors;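 note: potency is the fitted concentration of half-maximal effect; 0% = no-compound wells and -100% = no-enzyme wells; nearly all actives have a fitted effect of over 25% in size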
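20 mM phosphate pH 7.0 + 0.01% (detergent screen) or 0.0001% Triton X-100; 5.3 nM AmpC reagent; cpd preinc 15 min RT; nitrocefin (800 uM stock) to start; A480 q20 s × 4 min; Activity was normalised to no-enzyme and no-compound control wells.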
Shiga toxin inh: inhibitors of Shiga toxin in Vero cells; Vero cells, Shiga toxin protein synthesis inhibition reporter; inhibition, % at 38.7 µM; 290,000 tested, 9.2% active; in the data active = inhibition mostly above about 28%, no sharp cut-off; inactive = mostly below about 43%; note: 0% is about no effect
An asterisk follows results filed as active; ? = inconclusive; / = no result given; + = active, no number; [ ] = another dose, or the depositor's remark. Unless noted, calls come from the whole dose curve; as a rule, active = well fitted curve in the direction sought with a large enough effect; inconclusive = small, poorly fitted or top-dose-only effect, or another doubt; inactive = no such curve, though single readings can be large; an effect the other way counts as inactive or inconclusive.

SMILES	NS1 inh	Cycloheximide cs	AmpC no deterg	AmpC inh detg	Shiga toxin inh
CC[C@]1(C(=O)OC)[C@H]2C(=O)N(Cc3ccccc3)C(=O)[C@H]2[C@H]2CN(C)C(=NCc3ccccc3)N21	/	/	106%	/	/
Cc1ccccc1C(=O)NC(NC(=S)Nc1ccc(S(N)(=O)=O)cc1)C(Cl)(Cl)Cl (stereo not drawn)	13%	-1	20µM*	-14%	-11
CCCCC(=O)N1CCN(c2nc3ccc(Cl)cc3s2)CC1	-27%	45*	94%	-12%	43*
Cn1nnnc1SCCCNCc1ccc(-c2ccc(Br)cc2)o1	/	/	/	-10%	/
CCN(C1CCCCC1)S(=O)(=O)c1ccc(S(=O)(=O)N2CCN(CCC#N)CC2)cc1	-34%	0	6.3µM*	-15%	14
Cc1cc(C)c(C(=O)C(C)OC(=O)c2ccccn2)cc1C (stereo not drawn)	-18%	-3	3%	0%	0
O=C(COc1cccc2ccccc12)N/N=C/C=C/c1ccccc1	-3%	-3	-36%	?	-13
CC(=O)c1cccc(NS(=O)(=O)c2cc(-c3onc(C)c3C)ccc2C)c1	/	/	/	4%	/
COC(=O)CN1CC(=O)c2ccccc2S1(=O)=O	/	10	/	/	-9
O=C(NCC1CCCO1)C1CCN(C(=O)c2ccc(Cl)cc2)CC1 (stereo not drawn)	?	-2	-14%	3%	-10
Cc1nonc1C(=O)N/N=C/c1ccc(O)c(O)c1	5%	42*	-13%	8%	99*
CCc1ccc(/C=c2\s/c(=C\C(=O)C(C)(C)C)[nH]c2=O)cc1	-93%	18	-26%	4%	-28
CN(C)CC(=O)Nc1nc(-c2ccccc2)cs1	-6%	12	-16%	1%	16
Cc1cc(/C=N/n2cnnc2)c(C)n1-c1ccc(OCc2ccc(F)cc2)cc1	-103%	20*	49%	-5%	27
CCc1ccc(C(=O)c2cn(CC(=O)Nc3ccc4c(c3)OCO4)c3ccc(F)cc3c2=O)cc1	/	/	/	1%	/
CCOC(=O)CNC(=O)c1sc(NC(=O)c2cccc(F)c2)nc1C	5%	26*	-10%	?	66*
Cc1ccc(NC(=O)C2COc3ccccc3O2)nc1 (stereo not drawn)	-14%	40*	-35%	6%	56
CCC(C)Sc1c(C(C)C)cnc2c1c(=O)n(C)c(=O)n2C (stereo not drawn)	/	/	/	7%	/
Cc1cc(-c2ccccc2)nc(N/N=C/c2ccccc2)n1	-14%	32*	-20%	-12%	55*
C=CCn1c(O)c(/C(C)=N/N2CCCCC2)c(=O)[nH]c1=O	-1%	38	-6%	2%	75*
CCc1ccc(NC(=O)c2noc3c2CCC3)cc1	-6%	25*	-42%	-1%	28
O=C(CCCCCNc1nc(=S)[nH]c2ccccc12)NCCc1ccc(Cl)cc1	3%	6	20µM*	-5%	9
Cn1c(=O)[nH]c(=O)c2c1nc(N1CCOCC1)n2CCCSc1ncccn1	-10%	11*	0%	?	-4
O=C(CSC(=S)N1CCOCC1)Nc1nc(=O)c2ccccc2s1	8%	17	-18%	?	5
Oc1ccc(/C=N/Nc2cccc3cccnc23)c(O)c1	?	59*	-27%	2%	102*
SMILES	NS1 inh	Cycloheximide cs	AmpC no deterg	AmpC inh detg	Shiga toxin inh
Cc1cccc(-c2nn3c(=O)cc(CN4CCN(C(=O)/C=C/c5ccccc5)CC4)nc3s2)c1	/	/	/	-3%	/
Cc1cc(C(=O)CSc2nc3ccccc3c(=O)n2C)c(C)n1CC1CCCO1 (stereo not drawn)	/	1	-18%[11.4 µM]	8%	-10
CCCOc1ccc(CNC(=O)Cn2ncc3ccccc32)cc1	9%	34*	-17%	5%	59*
CCc1sc(C(=O)N2CCc3ccccc32)cc1C	/	66*	-10%	-15%	102*
O=C(O)[C@@H]1[C@@H]2C[C@H]([C@@H](Br)[C@H]2N2C(=O)CCC2=O)[C@@H]1C(=O)O	15%	/	/	/	/
Cc1ccc(C)c(NC(=O)Cn2c(=O)nc(-c3ccccc3)c3ccccc32)c1	/	/	/	-5%	/
O=C(N/N=C/c1cn(Cc2ccccc2)c2ccccc12)c1ccncc1	/	17	102%	-2%	-5
COCC(=O)n1nc(NCc2ccc(OC)cc2)nc1NCc1ccc(OC)cc1	-62%	-1	43%	1%	-5
O=C(NNC(=S)Nc1ccc(Br)cc1)c1cccnc1	-22%	18*	-19%	-2%	37
Cn1cnc2cc(NCc3ccccc3O)ccc21	1%	61*	-21%	7%	114*
COC(=O)c1ccccc1NC(=O)c1ccc2c(Cl)c3c(nc2c1)CCCC3	/	/	/	-9%	/
CN(C)c1ccc(-c2nc3cc(N)ccc3o2)cc1	2%	14*	55%	1%	38
CSCC[C@H](NC(=O)[C@@H]1CCCN1C(=O)CNC(=O)[C@H](CCCCN)NC(=O)[C@H](Cc1cnc[nH]1)NC(=O)[C@H](CO)NC(=O)[C@H](CC(C)C)NC(=O)[C@H](CCCNC(=N)N)NC(=O)[C@@H]1CCCN1C(=O)[C@H](CCCNC(=N)N)NC(=O)[C@H](CCC(N)=O)NC(=O)[C@H](CCCNC(=N)N)NC(=O)[C@H](CCCNC(=N)N)NC(=O)[C@H](Cc1ccccc1)NC(=O)[C@@H](N)CCCCN)C(=O)N1CCC[C@H]1C(=O)N[C@@H](Cc1ccccc1)C(=O)O	/	9	/	/	18
Cc1nnc(NC(=O)C(C)Sc2nnc(CNC(=O)c3ccccc3F)n2C)s1 (stereo not drawn)	/	/	-7%	-12%	/
COc1ccc(C2C=C(c3ccccc3)Nc3nc(NC(=O)/C=C/c4ccccc4OC)nn32)cc1 (stereo not drawn)	/	/	/	1%	/
O=C1Nc2ccccc2N=C(c2ccccc2)C1Br (stereo not drawn)	0%	14	-29%	-4%	46*
CCCCc1ccc(NC(=S)NN2CCOCC2)cc1	25%	67*	50%	?	111*
Cc1ccc(-c2nc(C(=O)NCc3ccccc3Cl)c3n2CCCCC3)cc1	/	/	/	13%	/
Cc1ccc(-n2c(C)cc(C(=O)CN3CCCCC3)c2C)cc1	5%	40*	-11%	2%	87*
Cc1cccc(-c2nsc(SCC(=O)Nc3nccs3)n2)c1	-8%	14	-28%	-8%	14
Cc1ccc2nc(-c3ccc(NC(=O)COCC(=O)O)cc3)sc2c1	0%	56*	-17%	-5%	50*
O=C(CSc1ccccn1)N1CCN(c2cccc(Cl)c2)CC1	-3%	-2	-3%	5%	16
CC1(C)Cc2nc3sc4c(SCC(=O)NCc5ccco5)ncnc4c3cc2CO1	15%	51*	3%	?	99*
COc1ccccc1C(=O)NNC(=O)c1cccc(F)c1	-9%	51*	-18%	3%	88*
CC(=O)N1CCc2c(sc(NC(=O)C3CCCCC3)c2C(N)=O)C1	0%	2	-6%	-9%	15
COc1ccc(-c2csc(Nc3cccc(C)n3)n2)cc1C	16%	56*	-25%	4%	79*
CCOC(=O)Cc1csc(NC(=O)c2cc(=O)c3ccccc3o2)n1	-6%	12	-15%	5%	31
